The source of these data is publication PMC7862700, “An all-to-all approach to the identification of sequence-specific readers for epigenetic DNA modifications on cytosine”.

Assay in all cases: DAPPL (digital affinity profiling via proximity ligation, sequencing); 10 mM Tris-HCl pH 7.5, 50 mM NaCl, 1 mM DTT, 4% glycerol, room temperature, 30 min; GST-TFs on glutathione beads, 16-mer random dsDNA library, 0.1% formaldehyde crosslink after washing; high values mean tight binding
In one test the target is T1, FEV (Homo sapiens, UniProt Q99581 1-238).
T1 sequence: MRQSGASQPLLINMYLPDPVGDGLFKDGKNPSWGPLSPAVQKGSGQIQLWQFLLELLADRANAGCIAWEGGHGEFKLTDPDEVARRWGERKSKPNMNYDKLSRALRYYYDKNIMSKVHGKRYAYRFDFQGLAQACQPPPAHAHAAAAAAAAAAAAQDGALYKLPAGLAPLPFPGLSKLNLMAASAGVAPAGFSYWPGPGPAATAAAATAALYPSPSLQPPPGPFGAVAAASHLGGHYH
The note with it: protein: recombinant; tags: N-terminal GST; dsDNA, one strand shown. The method, boiled down: (§1)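 A tag-only sample was pooled with DNA-barcoded human transcription factors that had been expressed in yeast as GST fusions and captured on glutathione beads. The pools were incubated for 30 min at room temperature with 200 nmole of a random double-stranded 16-mer DNA library in Tris/NaCl/DTT/glycerol buffer, then washed, crosslinked with 0.1% formaldehyde, proximity-ligated (BsaI/T4 ligase, 1 h, 37 °C), PCR-amplified and sequenced on an Illumina NextSeq500. Binding signal is each hexamer's read frequency for a factor divided by its frequency for the tag-only sample.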

The next test deals with ETV5 (Homo sapiens, UniProt P41161 1-510). The note with it: protein: recombinant; tags: N-terminal GST; dsDNA, one strand shown. In short, it runs like this:
as §1

The next test has as its target HSF1 (Homo sapiens, UniProt Q00613 1-529). The note with it: protein: recombinant; tags: N-terminal GST; chain copies: 3; dsDNA, one strand shown. In short, it runs like this: as §1
For a further test, the target named is T2, SPIC (Homo sapiens, UniProt Q8N5J4 1-248).
T2 sequence: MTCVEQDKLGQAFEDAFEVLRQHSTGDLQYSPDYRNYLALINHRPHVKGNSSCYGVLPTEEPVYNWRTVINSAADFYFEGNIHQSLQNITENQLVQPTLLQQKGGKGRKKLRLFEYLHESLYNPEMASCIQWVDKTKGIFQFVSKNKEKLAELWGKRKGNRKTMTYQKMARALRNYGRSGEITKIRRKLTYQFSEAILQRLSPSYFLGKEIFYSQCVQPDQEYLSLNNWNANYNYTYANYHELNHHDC
As to conditions: protein: recombinant; tags: N-terminal GST; dsDNA, one strand shown. The method, boiled down:
as §1

The next test addresses ELF4 (Homo sapiens, UniProt Q99607 1-663). The note with it: protein: recombinant; tags: N-terminal GST; dsDNA, one strand shown. In short, it runs like this: as §1
The next test addresses T3, ELK4 (Homo sapiens, UniProt P28324-2 1-405).
T3 sequence: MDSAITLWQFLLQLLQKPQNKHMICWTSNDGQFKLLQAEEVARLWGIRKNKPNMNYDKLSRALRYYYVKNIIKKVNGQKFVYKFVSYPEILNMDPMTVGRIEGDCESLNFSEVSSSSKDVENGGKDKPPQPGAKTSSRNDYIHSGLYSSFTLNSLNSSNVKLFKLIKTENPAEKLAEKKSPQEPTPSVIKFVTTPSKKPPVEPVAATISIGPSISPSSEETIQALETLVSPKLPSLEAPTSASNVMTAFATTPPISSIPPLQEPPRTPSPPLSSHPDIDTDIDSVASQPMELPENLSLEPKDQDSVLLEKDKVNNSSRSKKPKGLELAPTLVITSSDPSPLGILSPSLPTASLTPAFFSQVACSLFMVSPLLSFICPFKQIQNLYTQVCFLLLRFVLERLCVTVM
As to conditions: protein: recombinant; tags: N-terminal GST; dsDNA, one strand shown. The method, boiled down:
as §1

Another test deals with T4, ETV2 (Homo sapiens, UniProt O00321 1-342).
T4 sequence: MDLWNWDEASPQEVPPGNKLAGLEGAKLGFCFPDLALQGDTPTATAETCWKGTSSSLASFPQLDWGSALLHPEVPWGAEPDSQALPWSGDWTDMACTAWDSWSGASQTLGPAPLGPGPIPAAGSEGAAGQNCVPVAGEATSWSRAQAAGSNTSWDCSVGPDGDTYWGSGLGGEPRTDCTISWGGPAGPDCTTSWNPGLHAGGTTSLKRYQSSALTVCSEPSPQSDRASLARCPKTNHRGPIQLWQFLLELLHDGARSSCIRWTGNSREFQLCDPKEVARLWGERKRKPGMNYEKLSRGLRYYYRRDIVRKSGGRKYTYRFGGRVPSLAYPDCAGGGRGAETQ
The note with it: protein: recombinant; tags: N-terminal GST; dsDNA, one strand shown. In short, it runs like this:
as §1

For the next test, the target named is T5, ELF3 (Homo sapiens, UniProt P78545 1-371).
T5 sequence: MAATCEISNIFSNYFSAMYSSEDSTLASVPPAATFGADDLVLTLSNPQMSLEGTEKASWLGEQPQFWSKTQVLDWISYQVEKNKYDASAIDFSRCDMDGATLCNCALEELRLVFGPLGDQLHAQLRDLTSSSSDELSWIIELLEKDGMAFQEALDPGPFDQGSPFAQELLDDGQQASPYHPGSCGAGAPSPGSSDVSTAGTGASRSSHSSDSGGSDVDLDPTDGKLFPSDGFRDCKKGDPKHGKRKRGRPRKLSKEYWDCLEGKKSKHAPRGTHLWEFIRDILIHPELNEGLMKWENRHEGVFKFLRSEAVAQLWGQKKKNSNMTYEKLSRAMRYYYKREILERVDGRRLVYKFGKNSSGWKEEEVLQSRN
The note with it: protein: recombinant; tags: N-terminal GST; dsDNA, one strand shown. In short, it runs like this: as §1

In a further test the target is CRX (Homo sapiens, UniProt O43186 1-299). As to conditions: protein: recombinant; tags: N-terminal GST; dsDNA, one strand shown. In short, it runs like this: as §1
CRX, sequence (O43186 whole entry): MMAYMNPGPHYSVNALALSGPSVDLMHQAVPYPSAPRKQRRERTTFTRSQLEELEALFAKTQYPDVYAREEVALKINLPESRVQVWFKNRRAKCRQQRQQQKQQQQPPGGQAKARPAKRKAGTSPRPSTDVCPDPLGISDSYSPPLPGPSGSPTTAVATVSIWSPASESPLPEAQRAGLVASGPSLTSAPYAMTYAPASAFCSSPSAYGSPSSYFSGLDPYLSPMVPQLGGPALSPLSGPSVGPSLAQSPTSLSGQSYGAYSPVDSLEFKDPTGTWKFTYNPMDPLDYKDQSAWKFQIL
The target in a further test is ETV1 (Homo sapiens, UniProt P50549 1-477). The note with it: protein: recombinant; tags: N-terminal GST; dsDNA, one strand shown. In short, it runs like this: as §1
ETV1, sequence (P50549 whole entry): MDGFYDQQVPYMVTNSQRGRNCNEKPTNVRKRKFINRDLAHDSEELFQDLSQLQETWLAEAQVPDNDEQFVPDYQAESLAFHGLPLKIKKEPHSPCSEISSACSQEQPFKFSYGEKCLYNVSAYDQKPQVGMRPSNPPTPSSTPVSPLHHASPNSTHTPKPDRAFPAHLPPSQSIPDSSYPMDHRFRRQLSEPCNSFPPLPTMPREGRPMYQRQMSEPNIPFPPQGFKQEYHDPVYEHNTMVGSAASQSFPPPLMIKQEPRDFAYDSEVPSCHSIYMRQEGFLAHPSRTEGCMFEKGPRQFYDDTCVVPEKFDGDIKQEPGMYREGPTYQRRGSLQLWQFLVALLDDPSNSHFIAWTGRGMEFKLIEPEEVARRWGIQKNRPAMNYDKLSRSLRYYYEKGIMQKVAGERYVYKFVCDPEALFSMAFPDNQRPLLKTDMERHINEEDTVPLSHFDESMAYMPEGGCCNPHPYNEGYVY
A further test concerns the target T6, ERF (Homo sapiens, UniProt P50548 1-548).
T6 sequence: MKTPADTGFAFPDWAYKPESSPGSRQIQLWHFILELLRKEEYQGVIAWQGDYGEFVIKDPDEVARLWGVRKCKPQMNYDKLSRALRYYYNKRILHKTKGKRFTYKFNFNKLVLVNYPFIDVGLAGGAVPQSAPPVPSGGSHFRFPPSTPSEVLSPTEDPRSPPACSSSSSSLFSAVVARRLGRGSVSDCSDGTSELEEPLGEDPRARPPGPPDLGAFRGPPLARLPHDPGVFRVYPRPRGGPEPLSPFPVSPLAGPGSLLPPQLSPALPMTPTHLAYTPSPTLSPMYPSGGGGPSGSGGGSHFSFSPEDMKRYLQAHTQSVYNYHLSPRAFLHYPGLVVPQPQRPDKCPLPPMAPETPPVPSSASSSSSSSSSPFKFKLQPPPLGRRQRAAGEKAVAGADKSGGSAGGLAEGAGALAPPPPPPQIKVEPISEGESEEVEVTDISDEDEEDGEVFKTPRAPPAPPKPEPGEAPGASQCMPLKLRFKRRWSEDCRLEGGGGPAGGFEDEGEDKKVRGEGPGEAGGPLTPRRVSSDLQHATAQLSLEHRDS
The note with it: protein: recombinant; tags: N-terminal GST; dsDNA, one strand shown. In short, it runs like this:
as §1

For the next test, the target named is T7, ETV3L (Homo sapiens, UniProt Q6ZN32 1-361).
T7 sequence: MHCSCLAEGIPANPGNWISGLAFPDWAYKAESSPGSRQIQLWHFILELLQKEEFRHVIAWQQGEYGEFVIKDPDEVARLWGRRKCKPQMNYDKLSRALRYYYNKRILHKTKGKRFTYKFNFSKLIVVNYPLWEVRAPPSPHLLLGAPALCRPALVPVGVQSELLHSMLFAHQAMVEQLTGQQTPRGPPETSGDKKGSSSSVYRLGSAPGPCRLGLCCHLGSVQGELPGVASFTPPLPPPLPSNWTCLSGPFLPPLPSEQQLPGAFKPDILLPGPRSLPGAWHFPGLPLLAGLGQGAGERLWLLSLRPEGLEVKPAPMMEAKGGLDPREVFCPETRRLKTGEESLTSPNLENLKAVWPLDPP
The note with it: protein: recombinant; tags: N-terminal GST; dsDNA, one strand shown. In short, it runs like this:
as §1

Another test has as its target T8, ETS2 (Homo sapiens, UniProt P15036 1-469).
T8 sequence: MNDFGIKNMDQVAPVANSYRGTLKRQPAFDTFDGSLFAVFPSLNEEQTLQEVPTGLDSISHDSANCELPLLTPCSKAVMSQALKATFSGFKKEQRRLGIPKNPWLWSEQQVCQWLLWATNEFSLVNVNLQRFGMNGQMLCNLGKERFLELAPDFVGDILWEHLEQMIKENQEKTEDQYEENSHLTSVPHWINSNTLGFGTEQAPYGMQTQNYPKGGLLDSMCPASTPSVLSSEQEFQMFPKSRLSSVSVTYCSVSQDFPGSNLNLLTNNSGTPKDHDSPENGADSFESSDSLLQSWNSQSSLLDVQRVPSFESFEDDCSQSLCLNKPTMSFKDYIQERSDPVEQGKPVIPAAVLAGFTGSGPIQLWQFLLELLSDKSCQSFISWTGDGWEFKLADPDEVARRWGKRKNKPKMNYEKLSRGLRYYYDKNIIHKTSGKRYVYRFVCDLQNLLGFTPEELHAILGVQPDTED
As to conditions: protein: recombinant; tags: N-terminal GST; dsDNA, one strand shown. The method, boiled down:
as §1

For a further test, the target named is T9, SPDEF (Homo sapiens, UniProt O95238 1-335).
T9 sequence: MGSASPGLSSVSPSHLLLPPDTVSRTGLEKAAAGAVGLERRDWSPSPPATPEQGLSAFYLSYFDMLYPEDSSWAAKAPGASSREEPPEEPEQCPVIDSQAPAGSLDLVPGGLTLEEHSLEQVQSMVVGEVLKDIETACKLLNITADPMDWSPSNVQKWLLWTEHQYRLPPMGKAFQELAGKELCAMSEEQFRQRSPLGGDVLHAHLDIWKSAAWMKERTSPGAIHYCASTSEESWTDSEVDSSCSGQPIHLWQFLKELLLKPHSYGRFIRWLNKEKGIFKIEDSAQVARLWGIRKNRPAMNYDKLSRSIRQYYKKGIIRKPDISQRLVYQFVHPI
The note with it: protein: recombinant; tags: N-terminal GST; dsDNA, one strand shown. In short, it runs like this: as §1

Another test has as its target T10, ETV7 (Homo sapiens, UniProt Q9Y603 1-341).
T10 sequence: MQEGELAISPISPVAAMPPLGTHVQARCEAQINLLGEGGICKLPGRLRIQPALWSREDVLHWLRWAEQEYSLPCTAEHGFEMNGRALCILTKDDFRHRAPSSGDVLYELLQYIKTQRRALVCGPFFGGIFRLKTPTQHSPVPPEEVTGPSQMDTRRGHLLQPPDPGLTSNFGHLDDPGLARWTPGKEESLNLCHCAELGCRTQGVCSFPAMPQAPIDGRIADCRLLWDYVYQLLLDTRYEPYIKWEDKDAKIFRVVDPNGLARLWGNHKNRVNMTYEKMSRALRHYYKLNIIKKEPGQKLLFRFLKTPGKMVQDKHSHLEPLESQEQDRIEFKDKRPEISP
The note with it: protein: recombinant; tags: N-terminal GST; dsDNA, one strand shown. The method, boiled down:
as §1

A further test addresses T11, ELF5 (Homo sapiens, UniProt Q9UKW6-2 1-255).
T11 sequence: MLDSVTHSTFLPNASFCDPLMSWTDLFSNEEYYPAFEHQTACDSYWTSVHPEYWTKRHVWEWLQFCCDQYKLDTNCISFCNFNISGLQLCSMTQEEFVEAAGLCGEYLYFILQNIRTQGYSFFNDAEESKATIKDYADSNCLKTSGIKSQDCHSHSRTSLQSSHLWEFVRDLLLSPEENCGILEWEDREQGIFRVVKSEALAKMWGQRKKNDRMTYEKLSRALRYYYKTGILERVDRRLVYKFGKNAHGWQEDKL
The note with it: protein: recombinant; tags: N-terminal GST; dsDNA, one strand shown. In short, it runs like this: as §1

Another test addresses T12, ETV3 (Homo sapiens, UniProt P41162-2 1-143).
T12 sequence: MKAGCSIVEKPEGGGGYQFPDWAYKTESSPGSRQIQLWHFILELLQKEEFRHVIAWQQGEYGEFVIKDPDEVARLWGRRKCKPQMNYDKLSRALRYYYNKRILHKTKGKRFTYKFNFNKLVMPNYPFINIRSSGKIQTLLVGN
As to conditions: protein: recombinant; tags: N-terminal GST; dsDNA, one strand shown. In short, it runs like this: as §1

Another test has as its target ETV6 (Homo sapiens, UniProt P41212 1-452). As to conditions: protein: recombinant; tags: N-terminal GST; dsDNA, one strand shown. In short, it runs like this: as §1

ETV5, sequence (P41161 whole entry): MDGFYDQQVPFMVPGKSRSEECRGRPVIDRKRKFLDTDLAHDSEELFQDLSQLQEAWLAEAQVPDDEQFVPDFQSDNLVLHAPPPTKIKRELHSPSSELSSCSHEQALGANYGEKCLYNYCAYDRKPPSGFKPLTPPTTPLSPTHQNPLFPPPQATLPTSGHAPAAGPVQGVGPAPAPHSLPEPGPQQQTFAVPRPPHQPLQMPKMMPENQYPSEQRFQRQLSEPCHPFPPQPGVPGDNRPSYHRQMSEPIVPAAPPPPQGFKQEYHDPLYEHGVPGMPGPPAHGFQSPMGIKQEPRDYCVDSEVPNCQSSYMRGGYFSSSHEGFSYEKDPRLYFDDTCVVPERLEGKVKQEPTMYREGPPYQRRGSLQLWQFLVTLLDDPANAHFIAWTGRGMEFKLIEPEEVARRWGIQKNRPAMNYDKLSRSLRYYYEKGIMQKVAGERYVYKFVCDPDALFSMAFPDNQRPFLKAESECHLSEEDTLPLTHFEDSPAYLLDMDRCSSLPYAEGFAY
ETV6, sequence (P41212 whole entry): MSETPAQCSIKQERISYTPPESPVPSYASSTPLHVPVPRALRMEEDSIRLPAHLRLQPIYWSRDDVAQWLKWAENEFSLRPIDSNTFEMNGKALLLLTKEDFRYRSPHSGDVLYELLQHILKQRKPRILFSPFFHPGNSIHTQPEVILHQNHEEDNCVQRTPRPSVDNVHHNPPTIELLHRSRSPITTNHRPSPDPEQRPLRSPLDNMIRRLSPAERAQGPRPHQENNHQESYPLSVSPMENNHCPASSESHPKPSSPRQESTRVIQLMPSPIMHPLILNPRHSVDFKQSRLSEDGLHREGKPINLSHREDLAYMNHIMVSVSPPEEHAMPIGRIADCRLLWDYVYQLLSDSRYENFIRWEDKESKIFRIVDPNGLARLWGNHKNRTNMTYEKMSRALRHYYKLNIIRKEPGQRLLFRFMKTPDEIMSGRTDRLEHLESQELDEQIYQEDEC
HSF1, sequence (Q00613 whole entry): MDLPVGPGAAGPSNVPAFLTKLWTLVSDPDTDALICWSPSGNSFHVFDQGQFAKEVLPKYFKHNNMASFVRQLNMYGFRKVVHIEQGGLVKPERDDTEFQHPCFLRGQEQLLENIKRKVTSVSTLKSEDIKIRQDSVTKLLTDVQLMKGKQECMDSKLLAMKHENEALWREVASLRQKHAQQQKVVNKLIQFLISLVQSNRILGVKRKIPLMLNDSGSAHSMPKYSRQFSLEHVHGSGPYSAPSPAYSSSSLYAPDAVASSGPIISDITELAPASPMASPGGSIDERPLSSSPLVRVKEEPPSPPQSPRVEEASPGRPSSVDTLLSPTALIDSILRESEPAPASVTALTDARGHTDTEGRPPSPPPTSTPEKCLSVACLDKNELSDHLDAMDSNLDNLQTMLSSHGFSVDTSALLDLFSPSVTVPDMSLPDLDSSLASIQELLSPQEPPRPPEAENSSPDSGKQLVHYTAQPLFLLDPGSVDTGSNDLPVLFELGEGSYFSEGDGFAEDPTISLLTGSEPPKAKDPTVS
ELF4, sequence (Q99607 whole entry): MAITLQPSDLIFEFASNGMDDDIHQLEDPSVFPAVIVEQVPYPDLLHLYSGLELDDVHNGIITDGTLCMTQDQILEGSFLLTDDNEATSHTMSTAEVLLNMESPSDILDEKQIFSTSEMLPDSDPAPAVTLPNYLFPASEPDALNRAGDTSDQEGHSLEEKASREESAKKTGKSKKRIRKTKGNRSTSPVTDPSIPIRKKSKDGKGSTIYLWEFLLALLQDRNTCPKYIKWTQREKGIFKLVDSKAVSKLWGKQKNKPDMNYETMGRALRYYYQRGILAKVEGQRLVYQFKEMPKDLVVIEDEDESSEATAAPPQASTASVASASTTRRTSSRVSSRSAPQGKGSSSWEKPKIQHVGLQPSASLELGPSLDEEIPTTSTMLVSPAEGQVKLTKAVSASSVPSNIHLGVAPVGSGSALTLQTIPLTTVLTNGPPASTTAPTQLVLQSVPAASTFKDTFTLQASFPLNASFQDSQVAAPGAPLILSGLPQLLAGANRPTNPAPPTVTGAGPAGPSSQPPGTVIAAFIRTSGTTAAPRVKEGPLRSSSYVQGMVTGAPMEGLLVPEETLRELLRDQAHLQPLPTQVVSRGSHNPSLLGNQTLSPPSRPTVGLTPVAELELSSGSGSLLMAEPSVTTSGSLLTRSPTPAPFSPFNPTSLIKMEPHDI

As for CTAGTT, the binding signal in the test with FEV is 1.23 fold enrichment (6-mer frequency, TF over GST control); in the test with ETV5 it was 1.31 fold enrichment (6-mer frequency, TF over GST control); in the test with HSF1 it was 1.51 fold enrichment (6-mer frequency, TF over GST control); with SPIC it was 1.47 fold enrichment (6-mer frequency, TF over GST control); in the test with ELF4, 1.35 fold enrichment (6-mer frequency, TF over GST control); with ELK4, 1.54 fold enrichment (6-mer frequency, TF over GST control). The binding signal with ETV2 is 1.32 fold enrichment (6-mer frequency, TF over GST control); with ELF3, 1.38 fold enrichment (6-mer frequency, TF over GST control); in the test with CRX, 1.16 fold enrichment (6-mer frequency, TF over GST control); in the test with ETV1, 1.35 fold enrichment (6-mer frequency, TF over GST control); with ERF, 1.34 fold enrichment (6-mer frequency, TF over GST control); with ETV3L, 1.23 fold enrichment (6-mer frequency, TF over GST control). Moreover, the binding signal in the test with ETS2 is 1.38 fold enrichment (6-mer frequency, TF over GST control); with SPDEF, 1.29 fold enrichment (6-mer frequency, TF over GST control); in the test with ETV7, 1.28 fold enrichment (6-mer frequency, TF over GST control); with ELF5, 1.22 fold enrichment (6-mer frequency, TF over GST control); with ETV3 it was 1.19 fold enrichment (6-mer frequency, TF over GST control); with ETV6, 1.3 fold enrichment (6-mer frequency, TF over GST control).
